From PubChem BioAssay AID1159580 (chemical genetic matrix, 2015)
In all, about 5,500 compounds went through this assay and about 2,000 (36%) were called active. Roughly 18% stayed inconclusive and do not appear here. Cut-off read from the data, not from the text of the source: active = normalized growth mostly below about 0.91 (no sharp cut-off); inconclusive = no clear call, values can overlap the other calls; inactive = mostly above about 0.92. This is one part of the list.

Assay: chemical genetic growth profiling, strain panel (AID 1159580);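 note: tested at 20 µM; growth read once vehicle control cultures reached saturation at 30 °C; 1 = growth at the plate median or of vehicle wells; lower values mean less growth of the strain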
Conditions: growth OD

Measured: normalized growth

Cc1cc(=O)c2c(O)c(C)c(O)cc2o1
inactive: S. cerevisiae deletion strains, locus YAL021C, strain ccr4, hits give low values 1 | S. cerevisiae deletion strains, locus YAL026C, strain drs2, hits give low values 1.04 | S. cerevisiae deletion strains, locus YAL030W, strain snc1, hits give low values 1.02 | S. cerevisiae deletion strains, locus YBL061C, strain skt5, hits give low values 1.02 | S. cerevisiae deletion strains, locus YBR009C, strain hhf1, hits give low values 1.01 | S. cerevisiae deletion strains, locus YBR021W, strain FUR4, hits give low values 0.91 | S. cerevisiae deletion strains, locus YBR023C, strain chs3, hits give low values 1.03 | S. cerevisiae deletion strains, locus YBR171W, strain sec66, hits give low values 1.03 | S. cerevisiae deletion strains, locus YBR229C, strain ROT2, hits give low values 1.02 | S. cerevisiae deletion strains, locus YBR231C, strain swc5, hits give low values 1.02 | S. cerevisiae deletion strains, locus YBR279W, strain paf1, hits give low values 1.01 | S. cerevisiae deletion strains, locus YCL011C, strain gbp2, hits give low values 1.04 | S. cerevisiae deletion strains, locus YCL016C, strain dcc1, hits give low values 1.01 | S. cerevisiae deletion strains, locus YCL029C, strain bik1, hits give low values 0.975 | S. cerevisiae deletion strains, locus YCL069W, strain vba3, hits give low values 1.02 | S. cerevisiae deletion strains, locus YCR088W, strain abp1, hits give low values 1.02 | S. cerevisiae deletion strains, locus YDL005C, strain med2, hits give low values 1.02 | S. cerevisiae deletion strains, locus YDL035C, strain GPR1, hits give low values 0.978 | S. cerevisiae deletion strains, locus YDL040C, strain nat1, hits give low values 1.01 | S. cerevisiae deletion strains, locus YDL074C, strain BRE1, hits give low values 0.973 | S. cerevisiae deletion strains, locus YDL101C, strain DUN1, hits give low values 0.991 | S. cerevisiae deletion strains, locus YDL134C, strain PPH21, hits give low values 0.983 | S. cerevisiae deletion strains, locus YDL185W, strain tfp1, hits give low values 0.983 | S. cerevisiae deletion strains, locus YDL192W, strain arf1, hits give low values 0.954 | S. cerevisiae deletion strains, locus YDR001C, strain nth1, hits give low values 1.02 | S. cerevisiae deletion strains, locus YDR069C, strain doa4, hits give low values 1.02 | S. cerevisiae deletion strains, locus YDR101C, strain arx1, hits give low values 0.957 | S. cerevisiae deletion strains, locus YDR137W, strain rgp1, hits give low values 1.03 | S. cerevisiae deletion strains, locus YDR159W, strain sac3, hits give low values 1.03 | S. cerevisiae deletion strains, locus YDR162C, strain NBP2, hits give low values 0.922 | S. cerevisiae deletion strains, locus YDR195W, strain ref2 1.01 | S. cerevisiae deletion strains, locus YDR297W, strain sur2, hits give low values 1.01 | S. cerevisiae deletion strains, locus YDR318W, strain mcm21, hits give low values 0.95 | S. cerevisiae deletion strains, locus YDR334W, strain swr1, hits give low values 1.01 | S. cerevisiae deletion strains, locus YDR335W, strain msn5, hits give low values 1.04 | S. cerevisiae deletion strains, locus YDR388W, hits give low values 0.988 | S. cerevisiae deletion strains, locus YDR392W, strain spt3, hits give low values 1.04 | S. cerevisiae deletion strains, locus YDR502C, strain sam2, hits give low values 0.935 | S. cerevisiae deletion strains, locus YEL003W, strain gim4, hits give low values 1.02 | S. cerevisiae deletion strains, locus YEL037C, strain rad23, hits give low values 1.03 | S. cerevisiae deletion strains, locus YEL061C, strain CIN8 (second series), hits give low values 1.01 | S. cerevisiae deletion strains, locus YEL061C, strain CIN8, hits give low values 1 | S. cerevisiae deletion strains, locus YER015W, strain faa2, hits give low values 1.02 | S. cerevisiae deletion strains, locus YER016W, strain bim1, hits give low values 1.01 | S. cerevisiae deletion strains, locus YER110C, hits give low values 0.96 | S. cerevisiae deletion strains, locus YER111C, strain swi4, hits give low values 1.03 | S. cerevisiae deletion strains, locus YER155C, strain BEM2 (second series), hits give low values 1.04 | S. cerevisiae deletion strains, locus YER155C, strain BEM2, hits give low values 1.02 | S. cerevisiae deletion strains, locus YER167W, strain BCK2, hits give low values 1.01 | S. cerevisiae deletion strains, locus YFR010W, strain ubp6, hits give low values 1.04 | S. cerevisiae deletion strains, locus YGL078C, strain dbp3, hits give low values 0.949 | S. cerevisiae deletion strains, locus YGL086W, strain mad1, hits give low values 0.967 | S. cerevisiae deletion strains, locus YGL167C, strain pmr1, hits give low values 1.03 | S. cerevisiae deletion strains, locus YGL173C, strain kem1, hits give low values 1.02 | S. cerevisiae deletion strains, locus YGL227W, strain vid30, hits give low values 1.02 | S. cerevisiae deletion strains, locus YGL240W, strain doc1, hits give low values 1.01 | S. cerevisiae deletion strains, locus YGL248W, strain PDE1, hits give low values 0.997 | S. cerevisiae deletion strains, locus YGL253W, strain hxk2, hits give low values 1.02 | S. cerevisiae deletion strains, locus YGR078C, strain PAC10, hits give low values 0.963 | S. cerevisiae deletion strains, locus YGR135W, strain pre9, hits give low values 0.932 | S. cerevisiae deletion strains, locus YGR252W, strain gcn5, hits give low values 0.815 | S. cerevisiae deletion strains, locus YHR013C, strain ard1, hits give low values 1.07 | S. cerevisiae deletion strains, locus YHR027C, strain rpn1, hits give low values 1.03 | S. cerevisiae deletion strains, locus YHR079C, strain IRE1 (second series), hits give low values 0.978 | S. cerevisiae deletion strains, locus YHR094C, strain hxt1, hits give low values 0.984 | S. cerevisiae deletion strains, locus YHR129C, strain ARP1, hits give low values 1 | S. cerevisiae deletion strains, locus YHR142W, strain chs7, hits give low values 1.04 | S. cerevisiae deletion strains, locus YHR200W, strain rpn10, hits give low values 0.958 | S. cerevisiae deletion strains, locus YIL066C, strain RNR3, hits give low values 1.02 | S. cerevisiae deletion strains, locus YIL073C, strain SPO22, hits give low values 0.999 | S. cerevisiae deletion strains, locus YIL125W, strain kgd1, hits give low values 0.986 | S. cerevisiae deletion strains, locus YIR030C, strain dcg1, hits give low values 0.99 | S. cerevisiae deletion strains, locus YJL092W, strain hpr5, hits give low values 1.02 | S. cerevisiae deletion strains, locus YJL095W, strain BCK1 (second series), hits give low values 1.02 | S. cerevisiae deletion strains, locus YJL095W, strain BCK1, hits give low values 0.934 | S. cerevisiae deletion strains, locus YJL115W, strain asf1, hits give low values 1.03 | S. cerevisiae deletion strains, locus YJL129C, strain trk1, hits give low values 1.01 | S. cerevisiae deletion strains, locus YJL134W, strain LCB3, hits give low values 1.01 | S. cerevisiae deletion strains, locus YJL154C, strain vps35, hits give low values 1.03 | S. cerevisiae deletion strains, locus YJL164C, strain tpk1, hits give low values 1.01 | S. cerevisiae deletion strains, locus YJL166W, strain qcr8, hits give low values 1.01 | S. cerevisiae deletion strains, locus YJL168C, strain set2, hits give low values 0.994 | S. cerevisiae deletion strains, locus YJL187C, strain SWE1 (second series), hits give low values 0.971 | S. cerevisiae deletion strains, locus YJL187C, strain SWE1, hits give low values 1 | S. cerevisiae deletion strains, locus YJR043C, strain POL32, hits give low values 0.992 | S. cerevisiae deletion strains, locus YKL009W, strain mrt4, hits give low values 0.961 | S. cerevisiae deletion strains, locus YKL068W, hits give low values 1 | S. cerevisiae deletion strains, locus YKL085W, strain MDH1 (second series), hits give low values 0.996 | S. cerevisiae deletion strains, locus YKL085W, strain MDH1, hits give low values 0.996 | S. cerevisiae deletion strains, locus YKL160W, strain elf1, hits give low values 1.02 | S. cerevisiae deletion strains, locus YKR026C, strain gcn3, hits give low values 1.02 | S. cerevisiae deletion strains, locus YKR091W, strain srl3, hits give low values 1.02 | S. cerevisiae deletion strains, locus YLL001W, strain dnm1, hits give low values 1.02 | S. cerevisiae deletion strains, locus YLL026W, hits give low values 1.01 | S. cerevisiae deletion strains, locus YLL041C, strain sdh2, hits give low values 1.02 | S. cerevisiae deletion strains, locus YLR027C, strain aat2, hits give low values 1 | S. cerevisiae deletion strains, locus YLR039C, strain RIC1, hits give low values 1.1 | S. cerevisiae deletion strains, locus YLR058C, strain SHM2, hits give low values 0.978 | S. cerevisiae deletion strains, locus YLR102C, strain apc9, hits give low values 0.976 | S. cerevisiae deletion strains, locus YLR221C, strain rsa3, hits give low values 1.01 | S. cerevisiae deletion strains, locus YLR258W, strain gsy2, hits give low values 1.01 | S. cerevisiae deletion strains, locus YLR262C, strain YPT6 (second series), hits give low values 1.01 | S. cerevisiae deletion strains, locus YLR262C, strain YPT6, hits give low values 1.12 | S. cerevisiae deletion strains, locus YLR268W, strain sec22, hits give low values 0.957 | S. cerevisiae deletion strains, locus YLR320W, strain mms22, hits give low values 1.04 | S. cerevisiae deletion strains, locus YLR330W, strain CHS5, hits give low values 0.998 | S. cerevisiae deletion strains, locus YLR342W, strain FKS1, hits give low values 1.01 | S. cerevisiae deletion strains, locus YLR357W, strain rsc2, hits give low values 1.02 | S. cerevisiae deletion strains, locus YLR370C, strain arc18, hits give low values 1.04 | S. cerevisiae deletion strains, locus YLR371W, strain rom2, hits give low values 0.954 | S. cerevisiae deletion strains, locus YLR384C, strain iki3, hits give low values 1.01 | S. cerevisiae deletion strains, locus YLR418C, strain cdc73, hits give low values 0.854 | S. cerevisiae deletion strains, locus YML016C, strain PPZ1, hits give low values 1.01 | S. cerevisiae deletion strains, locus YML032C, strain rad52, hits give low values 0.929 | S. cerevisiae deletion strains, locus YML120C, strain ndi1, hits give low values 1.02 | S. cerevisiae deletion strains, locus YML124C, strain tub3, hits give low values 0.99 | S. cerevisiae deletion strains, locus YMR058W, strain fet3, hits give low values 1.03 | S. cerevisiae deletion strains, locus YMR078C, strain ctf18, hits give low values 0.983 | S. cerevisiae deletion strains, locus YMR125W, strain sto1, hits give low values 0.989 | S. cerevisiae deletion strains, locus YMR129W, hits give low values 1.02 | S. cerevisiae deletion strains, locus YMR205C, strain PFK2, hits give low values 1.01 | S. cerevisiae deletion strains, locus YMR223W, strain ubp8, hits give low values 0.963 | S. cerevisiae deletion strains, locus YMR231W, strain pep5, hits give low values 1.02 | S. cerevisiae deletion strains, locus YMR307W, strain GAS1, hits give low values 0.989 | S. cerevisiae deletion strains, locus YNL067W, strain RPL9B, hits give low values 0.971 | S. cerevisiae deletion strains, locus YNL071W, strain lat1, hits give low values 1.02 | S. cerevisiae deletion strains, locus YNL128W, strain TEP1, hits give low values 0.993 | S. cerevisiae deletion strains, locus YNL209W, strain ssb2, hits give low values 1.02 | S. cerevisiae deletion strains, locus YNL233W, strain BNI4, hits give low values 0.956 | S. cerevisiae deletion strains, locus YNL248C, strain rpa49, hits give low values 1.01 | S. cerevisiae deletion strains, locus YNL250W, strain rad50, hits give low values 0.967 | S. cerevisiae deletion strains, locus YNL271C, strain bni1, hits give low values 0.993 | S. cerevisiae deletion strains, locus YNL298W, strain CLA4, hits give low values 0.969 | S. cerevisiae deletion strains, locus YNL307C, strain MCK1, hits give low values 0.971 | S. cerevisiae deletion strains, locus YNL322C, strain KRE1 (second series), hits give low values 1.02 | S. cerevisiae deletion strains, locus YNL322C, strain KRE1, hits give low values 0.994 | S. cerevisiae deletion strains, locus YNR049C, strain mso1, hits give low values 1.01 | S. cerevisiae deletion strains, locus YNR052C, strain pop2, hits give low values 0.987 | S. cerevisiae deletion strains, locus YOL006C, strain TOP1, hits give low values 0.946 | S. cerevisiae deletion strains, locus YOL012C, strain htz1 1.07 | S. cerevisiae deletion strains, locus YOL147C, strain pex11, hits give low values 0.966 | S. cerevisiae deletion strains, locus YOR001W, strain rrp6, hits give low values 1.03 | S. cerevisiae deletion strains, locus YOR061W, strain CKA2, hits give low values 1.02 | S. cerevisiae deletion strains, locus YOR069W, strain VPS5, hits give low values 1 | S. cerevisiae deletion strains, locus YOR070C, strain gyp1, hits give low values 1.02 | S. cerevisiae deletion strains, locus YOR080W, strain dia2, hits give low values 1.02 | S. cerevisiae deletion strains, locus YOR083W, strain WHI5, hits give low values 1.01 | S. cerevisiae deletion strains, locus YOR106W, strain vam3, hits give low values 1.02 | S. cerevisiae deletion strains, locus YOR136W, strain idh2, hits give low values 0.949 | S. cerevisiae deletion strains, locus YOR144C, strain elg1, hits give low values 0.988 | S. cerevisiae deletion strains, locus YOR184W, strain ser1, hits give low values 0.986 | S. cerevisiae deletion strains, locus YOR265W, strain rbl2, hits give low values 1.01 | S. cerevisiae deletion strains, locus YOR270C, strain vph1, hits give low values 1.07 | S. cerevisiae deletion strains, locus YOR290C, strain snf2, hits give low values 1.03 | S. cerevisiae deletion strains, locus YOR316C, strain cot1, hits give low values 0.983 | S. cerevisiae deletion strains, locus YPL051W, strain arl3, hits give low values 1.02 | S. cerevisiae deletion strains, locus YPL078C, strain atp4, hits give low values 1.03 | S. cerevisiae deletion strains, locus YPL106C, strain sse1, hits give low values 1.03 | S. cerevisiae deletion strains, locus YPL240C, strain hsp82, hits give low values 1.01 | S. cerevisiae deletion strains, locus YPL241C, strain CIN2, hits give low values 0.997 | S. cerevisiae deletion strains, locus YPR119W, strain clb2, hits give low values 0.99 | S. cerevisiae deletion strains, locus YPR141C, strain kar3, hits give low values 1.01 | S. cerevisiae deletion strains, locus YPR167C, strain met16, hits give low values 0.957 | S. cerevisiae deletion strains, strain wtn01, hits give low values 0.97 | S. cerevisiae strains, strain wild type, hits give low values 1.02
active: S. cerevisiae deletion strains, locus YKR001C, strain vps1, hits give low values 0.888 | S. cerevisiae deletion strains, locus YPR163C, strain tif3, hits give low values 0.866
